# Measured values reported in PubChem BioAssay AID1159580 (chemical genetic matrix, 2015).
# Out of some 5,500 compounds screened, about 2,000 (36%) were called active. About 18% were inconclusive and are not listed. Rule as the data show it: active = normalized growth mostly below about 0.91 (no sharp cut-off); inconclusive = no clear call, values can overlap the other calls; inactive = mostly above about 0.92. The list shows a part of the results.
# Test: chemical genetic growth profiling, strain panel (AID 1159580);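 also: tested at 20 µM; growth read once vehicle control cultures reached saturation at 30 °C; 1 = growth at the plate median or of vehicle wells; lower values mean less growth of the strain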
# Details: growth OD
smiles,measurement,setting,value
CCC(=O)O[C@H]1[C@H](O[C@@H]2[C@@H](C)[C@H](O[C@H]3C[C@@](C)(OC)[C@@H](O)[C@H](C)O3)[C@@H](C)C(=O)O[C@H](CC)[C@@](C)(O)[C@H](O)[C@@H](C)C(=O)[C@H](C)C[C@@]2(C)O)O[C@H](C)C[C@@H]1N(C)C,normalized growth,"S. cerevisiae deletion strains, locus YJR066W, strain TOR1, active compounds read low",0.852 (inactive)
same,normalized growth,"S. cerevisiae deletion strains, locus YKL009W, strain mrt4, active compounds read low",0.932 (inactive)
same,normalized growth,"S. cerevisiae deletion strains, locus YKL068W, active compounds read low",1.04 (inactive)
same,normalized growth,"S. cerevisiae deletion strains, locus YKL085W, strain MDH1 (second series), active compounds read low",1 (inactive)
same,normalized growth,"S. cerevisiae deletion strains, locus YKL085W, strain MDH1, active compounds read low",1 (inactive)
same,normalized growth,"S. cerevisiae deletion strains, locus YKL160W, strain elf1, active compounds read low",0.924 (inactive)
same,normalized growth,"S. cerevisiae deletion strains, locus YKL190W, strain CNB1, active compounds read low",1.01 (inactive)
same,normalized growth,"S. cerevisiae deletion strains, locus YKR001C, strain vps1, active compounds read low",0.648 (active)
same,normalized growth,"S. cerevisiae deletion strains, locus YKR026C, strain gcn3, active compounds read low",1.03 (inactive)
same,normalized growth,"S. cerevisiae deletion strains, locus YKR091W, strain srl3, active compounds read low",1.02 (inactive)
same,normalized growth,"S. cerevisiae deletion strains, locus YLL001W, strain dnm1, active compounds read low",0.87 (active)
same,normalized growth,"S. cerevisiae deletion strains, locus YLL026W, active compounds read low",0.942 (inactive)
same,normalized growth,"S. cerevisiae deletion strains, locus YLL041C, strain sdh2, active compounds read low",1 (inactive)
same,normalized growth,"S. cerevisiae deletion strains, locus YLR027C, strain aat2, active compounds read low",0.893 (active)
same,normalized growth,"S. cerevisiae deletion strains, locus YLR039C, strain RIC1, active compounds read low",0.865 (inactive)
same,normalized growth,"S. cerevisiae deletion strains, locus YLR058C, strain SHM2, active compounds read low",0.968 (inactive)
same,normalized growth,"S. cerevisiae deletion strains, locus YLR102C, strain apc9, active compounds read low",1.01 (inactive)
same,normalized growth,"S. cerevisiae deletion strains, locus YLR113W, strain HOG1, active compounds read low",1.02 (inactive)
same,normalized growth,"S. cerevisiae deletion strains, locus YLR221C, strain rsa3, active compounds read low",0.796 (active)
same,normalized growth,"S. cerevisiae deletion strains, locus YLR258W, strain gsy2, active compounds read low",0.902 (active)
same,normalized growth,"S. cerevisiae deletion strains, locus YLR262C, strain YPT6 (second series), active compounds read low",1.03 (inactive)
same,normalized growth,"S. cerevisiae deletion strains, locus YLR262C, strain YPT6, active compounds read low",0.882 (inactive)
same,normalized growth,"S. cerevisiae deletion strains, locus YLR268W, strain sec22, active compounds read low",0.988 (inactive)
same,normalized growth,"S. cerevisiae deletion strains, locus YLR320W, strain mms22, active compounds read low",0.596 (active)
same,normalized growth,"S. cerevisiae deletion strains, locus YLR330W, strain CHS5, active compounds read low",0.937 (inactive)
same,normalized growth,"S. cerevisiae deletion strains, locus YLR342W, strain FKS1 (second series), active compounds read low",1.05 (inactive)
same,normalized growth,"S. cerevisiae deletion strains, locus YLR342W, strain FKS1, active compounds read low",1.05 (inactive)
same,normalized growth,"S. cerevisiae deletion strains, locus YLR357W, strain rsc2, active compounds read low",0.759 (active)
same,normalized growth,"S. cerevisiae deletion strains, locus YLR370C, strain arc18, active compounds read low",1 (inactive)
same,normalized growth,"S. cerevisiae deletion strains, locus YLR371W, strain rom2, active compounds read low",0.935 (inactive)
same,normalized growth,"S. cerevisiae deletion strains, locus YLR384C, strain iki3, active compounds read low",1.02 (inactive)
same,normalized growth,"S. cerevisiae deletion strains, locus YLR418C, strain cdc73, active compounds read low",0.615 (active)
same,normalized growth,"S. cerevisiae deletion strains, locus YML016C, strain PPZ1, active compounds read low",1 (inactive)
same,normalized growth,"S. cerevisiae deletion strains, locus YML032C, strain rad52, active compounds read low",0.946 (inactive)
same,normalized growth,"S. cerevisiae deletion strains, locus YML120C, strain ndi1, active compounds read low",0.905 (active)
same,normalized growth,"S. cerevisiae deletion strains, locus YML124C, strain tub3, active compounds read low",1.02 (inactive)
same,normalized growth,"S. cerevisiae deletion strains, locus YMR058W, strain fet3, active compounds read low",0.961 (inactive)
same,normalized growth,"S. cerevisiae deletion strains, locus YMR078C, strain ctf18, active compounds read low",0.988 (inactive)
same,normalized growth,"S. cerevisiae deletion strains, locus YMR125W, strain sto1, active compounds read low",0.765 (active)
same,normalized growth,"S. cerevisiae deletion strains, locus YMR129W, active compounds read low",1 (inactive)
same,normalized growth,"S. cerevisiae deletion strains, locus YMR205C, strain PFK2, active compounds read low",0.8 (active)
same,normalized growth,"S. cerevisiae deletion strains, locus YMR223W, strain ubp8, active compounds read low",0.982 (inactive)
same,normalized growth,"S. cerevisiae deletion strains, locus YMR231W, strain pep5, active compounds read low",0.984 (inactive)
same,normalized growth,"S. cerevisiae deletion strains, locus YMR263W, strain SAP30, active compounds read low",0.943 (inactive)
same,normalized growth,"S. cerevisiae deletion strains, locus YMR307W, strain GAS1, active compounds read low",0.463 (active)
same,normalized growth,"S. cerevisiae deletion strains, locus YNL067W, strain RPL9B, active compounds read low",0.948 (inactive)
same,normalized growth,"S. cerevisiae deletion strains, locus YNL071W, strain lat1, active compounds read low",0.309 (active)
same,normalized growth,"S. cerevisiae deletion strains, locus YNL128W, strain TEP1, active compounds read low",0.985 (inactive)
same,normalized growth,"S. cerevisiae deletion strains, locus YNL183C, strain NPR1, active compounds read low",0.857 (inactive)
same,normalized growth,"S. cerevisiae deletion strains, locus YNL209W, strain ssb2, active compounds read low",0.992 (inactive)
same,normalized growth,"S. cerevisiae deletion strains, locus YNL233W, strain BNI4, active compounds read low",0.853 (active)
same,normalized growth,"S. cerevisiae deletion strains, locus YNL248C, strain rpa49, active compounds read low",0.776 (active)
same,normalized growth,"S. cerevisiae deletion strains, locus YNL250W, strain rad50, active compounds read low",1.03 (inactive)
same,normalized growth,"S. cerevisiae deletion strains, locus YNL271C, strain bni1, active compounds read low",1.01 (inactive)
same,normalized growth,"S. cerevisiae deletion strains, locus YNL298W, strain CLA4, active compounds read low",0.952 (inactive)
same,normalized growth,"S. cerevisiae deletion strains, locus YNL307C, strain MCK1, active compounds read low",0.4 (active)
same,normalized growth,"S. cerevisiae deletion strains, locus YNL322C, strain KRE1 (second series), active compounds read low",0.943 (inactive)
same,normalized growth,"S. cerevisiae deletion strains, locus YNR049C, strain mso1, active compounds read low",1.01 (inactive)
same,normalized growth,"S. cerevisiae deletion strains, locus YNR052C, strain pop2, active compounds read low",1 (inactive)
same,normalized growth,"S. cerevisiae deletion strains, locus YOL006C, strain TOP1, active compounds read low",0.689 (inactive)
same,normalized growth,"S. cerevisiae deletion strains, locus YOL012C, strain htz1",0.653 (inactive)
same,normalized growth,"S. cerevisiae deletion strains, locus YOL147C, strain pex11, active compounds read low",0.977 (inactive)
same,normalized growth,"S. cerevisiae deletion strains, locus YOR001W, strain rrp6, active compounds read low",0.861 (active)
same,normalized growth,"S. cerevisiae deletion strains, locus YOR061W, strain CKA2, active compounds read low",1.01 (inactive)
same,normalized growth,"S. cerevisiae deletion strains, locus YOR069W, strain VPS5, active compounds read low",1 (inactive)
same,normalized growth,"S. cerevisiae deletion strains, locus YOR070C, strain gyp1, active compounds read low",0.93 (inactive)
same,normalized growth,"S. cerevisiae deletion strains, locus YOR080W, strain dia2, active compounds read low",0.977 (inactive)
same,normalized growth,"S. cerevisiae deletion strains, locus YOR083W, strain WHI5, active compounds read low",0.829 (active)
same,normalized growth,"S. cerevisiae deletion strains, locus YOR106W, strain vam3, active compounds read low",0.75 (active)
same,normalized growth,"S. cerevisiae deletion strains, locus YOR136W, strain idh2, active compounds read low",0.978 (inactive)
same,normalized growth,"S. cerevisiae deletion strains, locus YOR144C, strain elg1, active compounds read low",1.01 (inactive)
same,normalized growth,"S. cerevisiae deletion strains, locus YOR184W, strain ser1, active compounds read low",0.936 (inactive)
same,normalized growth,"S. cerevisiae deletion strains, locus YOR231W, strain MKK1, active compounds read low",0.879 (inactive)
same,normalized growth,"S. cerevisiae deletion strains, locus YOR265W, strain rbl2, active compounds read low",0.982 (inactive)
same,normalized growth,"S. cerevisiae deletion strains, locus YOR270C, strain vph1, active compounds read low",0.3 (active)
same,normalized growth,"S. cerevisiae deletion strains, locus YOR290C, strain snf2, active compounds read low",0.786 (active)
same,normalized growth,"S. cerevisiae deletion strains, locus YOR316C, strain cot1, active compounds read low",1.01 (inactive)
same,normalized growth,"S. cerevisiae deletion strains, locus YPL051W, strain arl3, active compounds read low",0.921 (inactive)
same,normalized growth,"S. cerevisiae deletion strains, locus YPL055C, strain LGE1, active compounds read low",0.894 (inactive)
same,normalized growth,"S. cerevisiae deletion strains, locus YPL078C, strain atp4, active compounds read low",0.635 (active)
same,normalized growth,"S. cerevisiae deletion strains, locus YPL106C, strain sse1, active compounds read low",1.06 (inactive)
same,normalized growth,"S. cerevisiae deletion strains, locus YPL240C, strain hsp82, active compounds read low",0.904 (active)
same,normalized growth,"S. cerevisiae deletion strains, locus YPL256C, strain CLN2, active compounds read low",0.953 (inactive)
same,normalized growth,"S. cerevisiae deletion strains, locus YPR119W, strain clb2, active compounds read low",1.02 (inactive)
same,normalized growth,"S. cerevisiae deletion strains, locus YPR141C, strain kar3, active compounds read low",1.06 (inactive)
same,normalized growth,"S. cerevisiae deletion strains, locus YPR163C, strain tif3, active compounds read low",0.829 (active)
same,normalized growth,"S. cerevisiae deletion strains, locus YPR167C, strain met16, active compounds read low",0.994 (inactive)
same,normalized growth,"S. cerevisiae deletion strains, strain wtn01, active compounds read low",0.968 (inactive)
same,normalized growth,"S. cerevisiae strains, strain wild type, active compounds read low",0.974 (inactive)
